Test results reported in the supplement of paper PMC6555819.

These sequences were tested on VDR:RXRa (NR concentration 270 nM, RXRa partner concentration 90 nM) (assay: PBM binding z-score (relative to random genomic background probes); higher = stronger binding; sequences stand for … in GC…GCGATTGACAGCGTAGAATGAAGG).
Procedure: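 Protein-binding microarray (Agilent 4x180K custom design, double-stranded 60-nt probes: 5' GC cap, 34-nt variable region, 24-nt constant primer region; full probe sequence given). Purified or IVT nuclear receptor:RXRα heterodimers (3:1 NR:RXRα, mostly 270:90 nM) or homodimers were incubated for 1 h in PBS with 2% milk and no ligand, then detected with Alexa488 antibodies. Fluorescence from o1-orientation probes (~5 replicates averaged) was converted to z-scores against 500 random hg19 background probes. Variable regions are seed direct-repeat (DR0–DR5) sites, all their single-nucleotide variants and half-site ablations.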

Row | Sequence | PBM binding z-score
1 | TAGCCTAGGTCATTCAGGGGCTAGTATAGAAAGC | 2.8
2 | TCTAGCTGGTCACGGAGGTCACACACGACGGGTA | 6.05
3 | CCTGCTAGGTCAAGGGTCAGCTAAAGCAGCTCGC | 4.17
4 | AATACAGGGTCACTAGGCCAGAGTGGGTACGAAT | 3.97
5 | GCTGCAAGGTCAACTGATGGTCAGCTAAAGCTCG | 4.66
6 | CCTTACGGGTCAAGGTTATACCACGGGTGGTACG | 3.65
7 | CGAACTAGGTCACCAGGAGAGTGAAGAGGTTGGA | 1.71
8 | CTATGTACGTTAAGGGGGTCATTCAGTTTGAAAG | 6.72
9 | AGCGAAAGGTCGAAGGTGAGTATACCCACCCGAA | 2.8
10 | ATCGAAAGGTCGAAGGAGAGTATACCCACCCGAA | 2.23
11 | GGAACGGGGGCATTCGAGTTGATAGCATGGCGAT | 5.52
12 | AGTGAAAGTTCAGGACGAGGTAACGTAAAGCACG | 2.81
13 | CGTCCAACGTCAGCAGGTCAGTGAAAGCGACGTG | -0.198
14 | CGTCAAAGTTCAACTAAGGTAACTTAAAGCACGC | 4.76
15 | CGAACTAGGTCACAGGACAGTGAAAGGCGACGTA | 1.61
16 | CGAACTAAGTCATCCAGGACAGTGAATACATTGA | 0.524
17 | ATATGTAGGTCAGGGTCATTCAGAAAGTAGGGAA | 5.08
18 | TAGCCAAGGTCATTCAGGGGCCAGTATAGAAAGC | 5.28
19 | TCTCGGAGGACACGAAAGGTGAGAGCTCGACATC | 0.263
20 | CGAACTAGGTCACCAGGACAGTAAAGAGGTTGGA | 2.05

Row | Sequence | PBM binding z-score
21 | ATATGTAGGTTAGCTGGAGTCATTCAGACTAGGC | 0.533
22 | TGAATGAGGTTTAAGATCAGGGAACGTGGCGTCG | -0.255
23 | GCTGCTAGGTCATGTTGGTCAGCTAACGGGTACG | 2.15
24 | CCCACTGGGCCATTCAGAGGTCATTGATCATATG | 4.02
25 | ACTCGGAGGGCAAAGGTCAGAGCTACGCCAGTGA | 4.32
26 | GCATACGGGTCAAAGGTTATAGCATGAATAGAAT | 5.37
27 | ATCGAAAGGTCGAAGGTGAGTCTACCCACCCGAA | 3.08
28 | GTACCAAGGTGAATAGGTCGTTGATGAGTAGGCG | 0.95
29 | TCGACTAGGTTACGGGGGCATTCAGGGATGAAGA | 4.04
30 | ATATGTAGGTTAGCGGGGGTCATTCAGACTAGGC | 6.4
31 | CCGACGGGGGCAAGGTTACCATAACGCACAGCCA | 3.01
32 | CGAACTAGGTCACCAGCACAGTGAAGAGGTTGGA | 1.89
33 | TCGAGTAGGTTACGGGGGCATTCATGGATGAAGA | 3.71
34 | AATACAGGGTCACTTGGCCAGAGTAGGTACGAAT | 4.36
35 | TCGAGAAGGTTACGGGGGCATTCAGGGATGAAGA | 4.82
36 | CCTACTGGGCCATTCAGAGGACATTGATCATATG | -0.347
37 | GATTCAGGGTCAGCTAGAGGCCAGAGTATGGAAA | 4.09
38 | CAAACTAGGTCACAGGGGTCAAAGTCCGTGCGTA | 8.24
39 | TCATATAGGTTAAGGTGAAAGTCGAACGATATGA | 0.985
40 | CCTGCTAGGTCTATGGTCAGCTAAAGCAGCTCGC | -0.536
